For 115 sequences, binding signal results are on record in publication PMC10668032, “Altered binding affinity of SIX1-Q177R correlates with enhanced WNT5A and WNT pathway effector expression in Wilms tumor”.

In all, about 33,000 sequences were measured (“e-score”: median about -0.053, highest 2% from about 0.38 on). The list comes from a sample in which the highest values are over-represented; it also holds similar and randomly drawn sequences.

This assay deals with T1, SIX1 homeodomain (reference allele) (human, UniProt Q15475 108-198).
T1 sequence: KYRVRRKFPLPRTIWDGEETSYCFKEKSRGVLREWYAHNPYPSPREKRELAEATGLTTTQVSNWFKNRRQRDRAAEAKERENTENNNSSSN
The assay is described as follows: universal protein binding microarray; Universal all-10-mer PBM (8x60K, AMADID 030236), 300 nM GST-tagged protein, Alexa Fluor 488 anti-GST; buffer, salt, pH and temperature not stated (as in Berger); high values mean tight binding. Particulars: protein: ivt; tags: N-terminal GST; dsDNA, one strand shown. An outline of the steps: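 GST-tagged homeodomains were made by in vitro transcription/translation and quantified by anti-GST western blot against a recombinant GST standard curve. They were applied in duplicate at 300 nM final concentration to universal 'all 10-mer' protein binding microarrays (8×60K format). Binding was quantified as 8-mer E-scores with the Universal PBM Analysis Suite.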
Regarding ATATCTAA, the binding signal is 0.316 ± 0.0663 E-score.

In the case of AGATCTCG, the binding signal amounted to 0.214 ± 0.0497 E-score.

Take ACGGATTC: the binding signal stood at 0.187 ± 0.0297 E-score.

Consider AATAATAC, for which the binding signal amounted to 0.345 ± 0.0992 E-score.

For the sequence ATACCAGG, the binding signal amounted to 0.3772 ± 0.00332 E-score.

As to GATACAGC, the binding signal stood at 0.395 ± 0.00544 E-score.

With GGATCCCA, the binding signal was found to be 0.37 ± 0.0601 E-score.

Turning to AGTTGTAT, the binding signal stood at 0.215 ± 0.0407 E-score.

Regarding CCGATCGA, the binding signal amounted to 0.264 ± 0.0353 E-score.

Consider ATCCGGAG, for which the binding signal is 0.299 ± 0.0152 E-score.

Take ATACGCAG: the binding signal amounted to 0.314 ± 0.0177 E-score.

Turning to CCACTATC, the binding signal was determined as 0.227 ± 0.0482 E-score.

Take ACCATGTA: the binding signal amounted to 0.197 ± 0.0756 E-score.

For the sequence ATACCTAG, the binding signal worked out at 0.392 ± 0.0316 E-score.

On to GACCTATC, for which the binding signal was 0.269 ± 0.00861 E-score.

Regarding ATATAGTC, the binding signal is 0.209 ± 0.0236 E-score.

For GCGATAGC, the binding signal turned out to be 0.165 ± 0.0972 E-score.

As to ACCTATCG, the binding signal amounted to 0.236 ± 0.0191 E-score.

For the sequence CGTATTAA, the binding signal was determined as 0.222 ± 0.0926 E-score.

In the case of ATATGTCG, the binding signal came to 0.272 ± 0.052 E-score.

On to CCCGACAC, for which the binding signal amounted to 0.19 ± 0.0993 E-score.

As to CGATACGA, the binding signal was determined as 0.39752 ± 0.00029 E-score.

For ACACCGGT, the binding signal is 0.39 ± 0.0245 E-score.

As for AGATACGC, the binding signal was 0.349 ± 0.00878 E-score.

For ATCCTGTC, the binding signal was 0.228 ± 0.0128 E-score.

Take CACATATC: the binding signal was 0.404 ± 0.0155 E-score.

With AGTATCGC, the binding signal is 0.435 ± 0.0231 E-score.

For the sequence ATCGTGGG, the binding signal amounted to 0.163 ± 0.0327 E-score.

Turning to CTAGTGTA, the binding signal came to 0.189 ± 0.0116 E-score.

Take GTGTCCGA: the binding signal stood at 0.217 ± 0.0111 E-score.

Regarding GGTGATCA, the binding signal came out at 0.315 ± 0.0247 E-score.

For the sequence ATACATGA, the binding signal came to 0.231 ± 0.0327 E-score.

As for AATACACC, the binding signal was 0.336 ± 0.00415 E-score.

As to CCGGCATC, the binding signal was 0.201 ± 0.0414 E-score.

Regarding GTATAACA, the binding signal came to 0.238 ± 0.00858 E-score.

Take CCCCTTCC: the binding signal stood at 0.164 ± 0.0967 E-score.

As to ACCCAATA, the binding signal was found to be 0.158 ± 0.0255 E-score.

In the case of ATGGATAC, the binding signal stood at 0.447 ± 0.0217 E-score.

ACCTGAGA: the binding signal was determined as 0.158 ± 0.0127 E-score.

As for GAAATATC, the binding signal was determined as 0.262 ± 0.0623 E-score.

For ATACGGAG, the binding signal turned out to be 0.193 ± 0.0505 E-score.

Regarding TATCCCGA, the binding signal is 0.315 ± 0.0248 E-score.

Consider AAATCCGG, for which the binding signal turned out to be 0.244 ± 0.0271 E-score.

Take ATCGGAAA: the binding signal stood at 0.159 ± 0.00362 E-score.

As for ACCGATCA, the binding signal amounted to 0.2912 ± 0.000771 E-score.

For the sequence ATACGATC, the binding signal came out at 0.388 ± 0.00595 E-score.

Consider AACATATA, for which the binding signal is 0.235 ± 0.0646 E-score.

With ATCCCAAC, the binding signal came to 0.189 ± 0.0265 E-score.

For the sequence GTCGGATA, the binding signal worked out at 0.407 ± 0.00687 E-score.

Take GATATATC: the binding signal was found to be 0.441 ± 0.0284 E-score.

Consider ACGGTATG, for which the binding signal is 0.157 ± 0.0316 E-score.

Turning to GGGTATCA, the binding signal came to 0.4971 ± 0.0012 E-score.

CGGATTTA: the binding signal came out at 0.196 ± 0.05 E-score.

As to AACAATAT, the binding signal was found to be 0.253 ± 0.0623 E-score.

Consider GTATAAAA, for which the binding signal was 0.246 ± 0.0491 E-score.

On to CTGGTATA, for which the binding signal is 0.255 ± 0.0119 E-score.

As for ACCGAGAT, the binding signal worked out at 0.26507 ± 0.000212 E-score.

With GCTCATCC, the binding signal is 0.219 ± 0.00236 E-score.

Regarding ATACGCCG, the binding signal was 0.277 ± 0.0315 E-score.

In the case of ATATCACA, the binding signal worked out at 0.432 ± 0.0476 E-score.

Regarding CTTGGATA, the binding signal worked out at 0.236 ± 0.024 E-score.

For the sequence TAGTATAA, the binding signal turned out to be 0.199 ± 0.033 E-score.

Consider CTATGATA, for which the binding signal was 0.394 ± 0.0185 E-score.

Turning to ACGATCGT, the binding signal was 0.154 ± 0.0131 E-score.

As for CATGGATC, the binding signal was 0.307 ± 0.0322 E-score.

Regarding TATACCCA, the binding signal was 0.401 ± 0.0193 E-score.

On to ACATTATC, for which the binding signal amounted to 0.165 ± 0.0505 E-score.

Turning to ATCCGTCG, the binding signal was found to be 0.239 ± 0.00454 E-score.

On to ACACCCTA, for which the binding signal was found to be 0.31 ± 0.00433 E-score.

With AGATCCCC, the binding signal worked out at 0.384 ± 0.0161 E-score.

GAGTGATA: the binding signal was 0.447 ± 0.0268 E-score.

For TACAGATA, the binding signal was 0.267 ± 0.0119 E-score.

ATGATACC: the binding signal amounted to 0.4885 ± 0.000523 E-score.

For the sequence TATGCGGA, the binding signal was determined as 0.284 ± 0.018 E-score.

As for CATGTATA, the binding signal stood at 0.223 ± 0.0131 E-score.

In the case of GTATTGTA, the binding signal came to 0.272 ± 0.0188 E-score.

As to ATATAATA, the binding signal worked out at 0.322 ± 0.053 E-score.

On to CCCGATAG, for which the binding signal was determined as 0.205 ± 0.0789 E-score.

For CGAGTATC, the binding signal worked out at 0.435 ± 0.0231 E-score.

In the case of CGATCATC, the binding signal came to 0.3167 ± 0.00296 E-score.

For the sequence CTAACACC, the binding signal is 0.213 ± 0.0035 E-score.

AGAGATAT: the binding signal was determined as 0.335 ± 0.0776 E-score.

In the case of CACTAATA, the binding signal was 0.215 ± 0.00278 E-score.

For the sequence ATATGTCA, the binding signal turned out to be 0.166 ± 0.0885 E-score.

TGACACCA: the binding signal stood at 0.466 ± 0.0154 E-score.

In the case of AACACCCC, the binding signal was 0.268 ± 0.0366 E-score.

As for ATGATCAG, the binding signal is 0.229 ± 0.031 E-score.

GTATTATA: the binding signal was 0.377 ± 0.042 E-score.

In the case of AATATGAT, the binding signal was 0.309 ± 0.00824 E-score.

With ATACGCTG, the binding signal turned out to be 0.268 ± 0.0386 E-score.

As for CATAATAC, the binding signal stood at 0.34 ± 0.0222 E-score.

CGATCCCA: the binding signal was found to be 0.346 ± 0.0579 E-score.

For ATCGCGTA, the binding signal was found to be 0.189 ± 0.0511 E-score.

ACGATAGC: the binding signal stood at 0.217 ± 0.0418 E-score.

With AGGATCCT, the binding signal is 0.385 ± 0.0102 E-score.

For the sequence AATATCAG, the binding signal was 0.225 ± 0.129 E-score.

Consider ATAGCCAA, for which the binding signal is 0.218 ± 0.0447 E-score.

On to GATTGAGA, for which the binding signal was found to be 0.151 ± 0.0232 E-score.

For the sequence AGTATACG, the binding signal was found to be 0.26 ± 0.0621 E-score.

For the sequence CGTCTAAG, the binding signal is 0.193 ± 0.0194 E-score.

ACGTATTG: the binding signal is 0.211 ± 0.0377 E-score.

Take ATCACCTA: the binding signal amounted to 0.232 ± 0.0325 E-score.

For AGATAGTG, the binding signal came to 0.152 ± 0.0589 E-score.

Regarding GACTGATA, the binding signal stood at 0.4 ± 0.0302 E-score.

Take CCCGATCG: the binding signal turned out to be 0.323 ± 0.0723 E-score.

On to AGTGTATC, for which the binding signal stood at 0.43 ± 0.00296 E-score.

For ATAGGGTG, the binding signal is 0.161 ± 0.00687 E-score.

As to ATCCACTG, the binding signal came to 0.152 ± 0.0476 E-score.

Consider GATCTTCC, for which the binding signal was 0.2463 ± 0.00105 E-score.

For the sequence ATCAGGGC, the binding signal was 0.178 ± 0.0395 E-score.

For CTGATACC, the binding signal was determined as 0.4842 ± 0.00158 E-score.

In the case of TAGATCCA, the binding signal was determined as 0.227 ± 0.0321 E-score.

Turning to AAGTATAT, the binding signal was determined as 0.184 ± 0.103 E-score.

Take CTGCTATC: the binding signal turned out to be 0.292 ± 0.00957 E-score.

With GGATAATA, the binding signal was 0.328 ± 0.0761 E-score.
